Screening data (PubChem)
HP1b binding inh: HTS for Inhibitors of HP1-beta Chromodomain Interactions with Methylated Histone Tails. AlphaScreen HP1-beta / biotin-H3K9me3 peptide binding. 0.56% of 390,000 active. Potency, µM (highest dose often 114 µM), for inactives: at the top dose activity change, negative = inhibition, actives largely listed as inhibitors; also: potency is read from the fitted curve at half-maximal effect; nearly all actives have a fitted effect of over 70% in size
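Compound inhibition of the preformed complex between 50 nM HP1-beta and 50 nM biotinylated H3K9me3 peptide was read by AlphaScreen. Buffer was PBS pH 7.4 with 0.01% Tween-20. Incubations ran 30 min at room temperature, with 10 ug/mL donor/acceptor beads.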
BAZ2B block: qHTS Assay for Inhibitors of BAZ2B. AID 504333, 2011. 4.4% of 360,000 active. AlphaScreen BAZ2B-H3K14Ac peptide displacement. Bromodomain adjacent to zinc finger domain protein 2B (Homo sapiens), Q9UIF8. Potency, µM (doses to about 114 µM), for the others: at the top dose activity change, negative = inhibition, usual class: inhibitors; also: potency is read from the fitted curve at half-maximal effect; % is scaled to controls: 0 for no effect and ±100 for the full control effect; nearly all actives have a fitted effect of over 60% in size
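AlphaScreen displacement: compounds (up to 110uM) incubated 30 min at room temperature with a preformed 50 nM BAZ2B/50 nM biotinylated H3K14Ac peptide complex in PBS pH 7.4 with Tween-20. Donor and acceptor beads at 10 ug/mL final added, 20 min light-protected before reading.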
G9a block: qHTS Assay for Inhibitors of Histone Lysine Methyltransferase G9a | Histone-lysine N-methyltransferase EHMT2 (Homo sapiens), Q96KQ7 | G9a H3K9 monomethylation, AlphaScreen, 2 h | Potency, µM (titrated, usually from 102 µM), without a hit: at the top dose activity, negative = inhibition, most hits filed as inhibitors | 8.8% of 350,000 active | AID 504332, 2011; also: potency is read from the fitted curve at half-maximal effect; % is scaled to controls: 0 for no effect and ±100 for the full control effect; nearly all actives have a fitted effect of over 75% in size
Target sequence (Q96KQ7 913-1193 limits assumed): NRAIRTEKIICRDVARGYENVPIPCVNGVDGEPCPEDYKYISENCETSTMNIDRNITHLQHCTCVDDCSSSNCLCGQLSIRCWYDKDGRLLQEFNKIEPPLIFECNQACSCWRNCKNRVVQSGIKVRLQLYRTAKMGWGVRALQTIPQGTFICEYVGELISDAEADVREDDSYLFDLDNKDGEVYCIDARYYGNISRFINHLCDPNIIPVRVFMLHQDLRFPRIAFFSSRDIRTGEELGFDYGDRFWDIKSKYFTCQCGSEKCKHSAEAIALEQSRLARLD
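Readings reflect AlphaScreen signal from monomethyl-H3K9 antibody detection. HMT at 20 nM; substrate b-H3K9 500 nM; cofactor SAM 20 uM; 2 h RT reaction; compounds tested as titrations in qHTS with 15 min preincubation.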
JMJD2A Tudor: qHTS Assay for Inhibitors of JMJD2A-Tudor Domain | Potency, µM (titrated, usually from 114 µM), for inactives: top-dose activity change, negative = inhibition, hits mostly inhibitors | Lysine-specific demethylase 4A (Homo sapiens), O75164 | 4.4% of 390,000 active | AlphaScreen JMJD2A-Tudor / H3K4me3 peptide binding; also: potency is read from the fitted curve at half-maximal effect; % is scaled to controls: 0 for no effect and ±100 for the full control effect; nearly all actives have a fitted effect of over 50% in size
PI5P4K alpha inh: qHTS for Inhibitors of phosphatidylinositol 5-phosphate 4-kinase (PI5P4K); 1.2% of 330,000 active; PI5P4Kalpha enzyme, ADP-Glo luminescence, 60 min; active compounds read low; Phosphatidylinositol 5-phosphate 4-kinase type-2 alpha (Homo sapiens), P48426; max response, %; active = max response of -50% or lower; inconclusive = between -30% and -50%; inactive = -30% or higher; also: value at the top dose of about 77 µM; % is scaled to controls: 0 for no effect and ±100 for the full control effect
Target sequence (P48426 whole entry, looked up): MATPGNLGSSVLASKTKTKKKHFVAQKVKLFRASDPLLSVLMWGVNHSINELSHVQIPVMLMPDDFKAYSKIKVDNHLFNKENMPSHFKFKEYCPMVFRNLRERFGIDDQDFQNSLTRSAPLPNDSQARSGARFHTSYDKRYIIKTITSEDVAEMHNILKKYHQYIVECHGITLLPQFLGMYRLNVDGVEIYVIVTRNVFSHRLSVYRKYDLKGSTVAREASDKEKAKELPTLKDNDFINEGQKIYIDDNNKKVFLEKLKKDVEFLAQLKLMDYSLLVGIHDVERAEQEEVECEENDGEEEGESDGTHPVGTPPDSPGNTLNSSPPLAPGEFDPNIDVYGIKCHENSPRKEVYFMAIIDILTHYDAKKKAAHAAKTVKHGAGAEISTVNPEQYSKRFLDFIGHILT
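ADP-Glo luminescence end-point read after a 60 min room-temperature kinase reaction of PI5P4Kalpha plus substrate, initiated with ATP at 5 microM final. Buffer: 0.038 M HEPES pH 7.4, EGTA, 0.1% CHAPS, 5% DMSO.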
PLK1 PBD inh: qHTS for Inhibitors of PLK1-PDB (polo-like kinase 1 - polo-box domain): Primary Screen; Potency, µM, without a hit: max response, negative = inhibition, usual class: inhibitors; 2.8% of 360,000 active; Serine/threonine-protein kinase PLK1 (Homo sapiens), P53350; Plk1 PBD binding of FITC phosphopeptide, fluorescence polarization; also: potency is read from the fitted curve at half-maximal effect; series mostly up to about 57 µM; % is scaled to controls: 0 for no effect and ±100 for the full control effect; nearly all actives have a fitted effect of over 65% in size
Active calls of the source: *; ? = inconclusive; nt = not tested or not shown; ! = repeats disagree; [ ] = another dose, or the depositor's remark. An excerpt weighted towards active compounds, which were near 12% of everything screened. Unless noted, calls follow the shape of the dose curve; as a rule, active = well fitted curve in the direction sought with a large enough effect; inconclusive = small, poorly fitted or top-dose-only effect, or another doubt; inactive = no such curve, though single readings can be large; an effect the other way counts as inactive or inconclusive.

SMILES | HP1b binding inh | BAZ2B block | G9a block | JMJD2A Tudor | PI5P4K alpha inh | PLK1 PBD inh
COc1ncc2nc(-c3cccs3)c(=O)n(C)c2n1 | nt | nt | 12%[0.501 µM] | nt | nt | nt
COC(=O)C1(C)CCCC2(C)C3CCC(C(C)C)C(CO)C3C(CO)CC12 (stereo not drawn) | nt | nt | nt | nt | 30 | -8%
Cc1cccc(-c2noc(-c3ccccc3C(=O)NCc3ccco3)n2)c1 | 5% | 50µM* | ? | ? | -6 | -18%
CCN(CC)S(=O)(=O)c1ccc(N=Nc2cc(C)cc(Br)c2O)cc1 | ? | nt | nt | ? | 3 | -2%
O=C(Cn1cnc2cc([N+](=O)[O-])ccc2c1=O)Nc1ccc2c(c1)OCO2 | 22% | ? | 40µM* | -17% | -5 | 2%
O=C(Nc1ccc(S(=O)(=O)Nc2nccs2)cc1)c1ccncc1 | nt | nt | nt | nt | 1 | -3%
O=C(Nc1nnc(-c2cccs2)o1)C1CC1 | 27% | ? | 50µM* | 50µM* | 0 | -7%
CCCC(=O)Nc1ccc2c(c1)nc(CN1CCN(C(=O)OCC)CC1)n2C | 11% | 5% | 18% | ? | 0 | -6%
Cc1cccc(-n2ncc3c(N4CCN(c5ccccc5)CC4)ncnc32)c1 | 108% | -7% | -3%[59 µM] | 16µM* | nt | nt
COc1ccccc1CN1CCN(C(=O)c2ccncc2)CC1 | ? | 25µM* | ? | 7.9µM* | 1 | -1%
Cc1ccc(-c2c[nH]c(=S)n2-c2ccccc2)cc1 | -14% | ? | 0.71µM* | ? | -6 | -19%
COc1ccc(/C=C2\SC(=O)N(CC(=O)NC3CCS(=O)(=O)C3)C2=O)cc1 (stereo not drawn) | 20% | -11% | nt | -10% | 0 | -18%
N#C/C(=C/c1cccn1-c1cccc(C(=O)O)c1)c1ccc(F)cc1 | -2% | 50µM* | ? | -35% | 1 | -29%
COc1ccc(Cn2c(=O)c3oc4ccccc4c3n(Cc3cccc(C(F)(F)F)c3)c2=O)cc1 | 1% | -8% | -5%[59 µM] | -15% | nt | nt
O=C(CSc1nnc(Cc2cc(=O)[nH]c(=O)[nH]2)n1-c1ccc(Cl)cc1)NC1CCCC1 | 41% | 0% | 40µM* | -14% | -6 | ?
Cc1nc(Cl)cc(CS(=O)(=O)c2ccc(Cl)cc2)n1 | 11% | 79µM* | ? | -11% | -12 | ?
Cn1cnc2cc(NCc3ccccc3Cl)ccc21 | -7% | -31% | 50µM* | ? | 1 | 0%
CCn1c(CC(=O)Nc2ccc(Cl)c(Cl)c2)nnc1SCc1ccc(Cl)cc1 | 13% | -4% | -8%[59 µM] | -17% | -2 | -6%
Cc1ccc(-n2nnnc2SCC(=O)Nc2ccc(N3CCN(C)CC3)cc2)c(C)c1 | 55% | ? | 50µM* | 7% | -7 | 2%
O=C(CSc1n[nH]c(-c2ccccn2)n1)Nc1ccccc1 | 47% | ? | nt | 4µM* | 0 | -4%
Cc1c(C(=O)OCc2ccccc2)[nH]c2c1C(=O)CC(c1ccco1)C2 (stereo not drawn) | 71µM* | 50µM* | ? | 25µM* | -51* | ?
CC(C)[C@H](NC(=O)N1c2ccccc2NC(=O)[C@@H]1C(C)C)C(=O)N[C@H](Cc1ccccc1)C(=O)O | 32% | -16% | 6%[12.7 µM] | -3% | -1 | 10%
COc1ccc(-c2cc(=O)oc3c(C)c(O)c(CN(C)C)cc23)cc1 | 2% | -9% | -10%[12.7 µM] | 22µM* | nt | -1%
COc1cccc(NC(=O)c2sc(-n3nc(C)c(Cc4ccccc4Cl)c3C)nc2C)c1 | 58% | -14% | 2%[59 µM] | -14% | nt | nt
CNC(=S)NNC(=O)COc1ccccc1C | 38% | -35% | 32µM* | 20µM* | nt | -12%
SMILES | HP1b binding inh | BAZ2B block | G9a block | JMJD2A Tudor | PI5P4K alpha inh | PLK1 PBD inh
CC1CN(C(=O)COC(=O)c2ccc(C#N)cc2)CC(C)O1 (stereo not drawn) | 39% | -25% | 50µM* | -2% | 2 | 4%
COc1ccc(CNC(=O)CSCc2cnn(-c3ccccc3)c2-n2cccc2)cc1 | 2% | -4% | 32µM* | -10% | -1 | -5%
O=[N+]([O-])c1ccc(C=Nc2cccc3ccccc23)s1 | 13µM* | 16µM* | 10µM* | 40µM* | 6 | -6%
c1ccc(OCCN2CCOCC2)cc1 | ? | 35µM* | -29%[2.33 µM] | 20µM* | 0 | 1%
O=C(c1cc(F)c(F)cc1Cl)N1CCN(CCc2ccccc2)CC1 | 16% | 0% | 3% | -10% | -1 | -5%
O=C(O)CCCn1cc(NC(=O)COc2ccc(F)cc2F)cn1 | 43% | -19% | -1% | -9% | 8 | 2%
COc1ccc(NC(=O)c2c(C)oc3ccc(O)c(CN4CCN(Cc5ccccc5)CC4)c23)cc1 | 15% | -10% | ? | -23% | nt | nt
COC(=O)CC1C2(C)CC34OC5(C)O[C@@]6(C7/C(=C(/OC)C(C)C)C(=O)OC(c8ccoc8)[C@@]7(C)C(OC(=O)C(C)C)C(OC)[C@]6(O5)[C@@]13C)C(OC)[C@]4(OC)C2OC(C)=O (stereo partly drawn) | nt | nt | -30%[2.33 µM] | nt | nt | nt
CCC(C)NC(=O)c1nn(-c2ccc(C)cc2)nc1CO (stereo not drawn) | 9% | 3% | 6%[59 µM] | -20% | nt | nt
CCCCCCCCCCC/C=C\C(C)(C)/C=C\CCCC(=O)O | nt | nt | 8%[59 µM] | nt | nt | nt
CNC(=O)/C(C#N)=C\c1ccc(CNS(=O)(=O)c2ccccc2)o1 | 9% | 5% | 19%[59 µM] | -10% | -5 | -11%
O=C(NCCN1C(=O)S/C(=C\c2cccnc2)C1=O)C1=NN(c2ccccc2)C(=O)CC1 | -29% | -11% | -1%[59 µM] | 3.5µM* | -67* | 3.8µM*
COc1ccc(CCN(C)C(=O)CN2C(=O)c3ccccc3S2(=O)=O)cc1OC | ? | -2% | ? | 79µM* | 1 | ?
COCCCN1C(=O)/C(=C/c2ccc(CNS(=O)(=O)c3ccccc3)o2)C(C(=O)OC)=C1C | -11% | -38% | 28µM* | 56µM* | -4 | -19%
COc1ccc(-c2nsc(SCC(=O)Nc3ccc4c(c3)OCO4)n2)cc1 | 50% | 6% | ? | 4% | -10 | -28%
O=[N+]([O-])c1cc(/C=N/N/C(=N/c2ccccn2)c2ccccn2)ccc1O | -7% | 32µM* | 50µM* | 79µM* | -3 | ?
O=[N+]([O-])c1ccc(C2CN=C(Nc3ccccc3)S2)cc1 (stereo not drawn) | 0% | ? | 45µM* | -30% | -2 | -20%
CCOc1c(Cl)cc(CNCc2ccncc2)cc1OC | 33% | -32% | 56µM* | -8% | -2 | 7%
Cc1ccc(C2=NN(C(=O)CCl)C(c3cccs3)C2)o1 (stereo not drawn) | 24% | -10% | 13µM* | -13% | 2 | -11%
